# Test results published in PubChem BioAssay (NCATS).
# “And” between values parts separate entries of the source, which are not always exact repeats. Equal entries are not always repeated. Inconclusive results are not listed. A call without a number means that no potency is given here. The source made the active and inactive calls. Calls come from the whole dose curve; as a rule, active = well fitted cell-killing curve with a large enough effect; inconclusive = small, poorly fitted or top-dose-only effect; inactive = no such curve, though single readings can be large or run the other way.
# Assay: qHTS of pediatric cancer cell lines to identify multiple opportunities for drug repurposing: Primary screen for SK-N-MC cells (AID 1347093)
# Settings: SK-N-MC viability, CellTiter-Glo luminescence, 48 h; series mostly up to 46 µM
# Description: Drug repurposing or repositioning has been offered as a strategy for drug development in oncology programs. This approach has special potential for childhood cancers and other rare or orphan diseases, where the expected return on new drug development has been a disincentive to pharmaceuticals.
# In this project we exploit the poly-pharmacology of drugs to discover new indications via phenotypic screening of a panel of 19 well-characterized cell lines derived from solid tumors seen in children and adolescents. The goal is to identify approved drugs with previously unrecognized anticancer properties that has the potential to reveal new mechanisms and biological processes involved in carcinogenesis or drug resistance. We employed a titration-based paradigm (quantitative high-throughput screening or qHTS), where all compounds were tested at multiple concentrations for their effect on cell viability. Concentration-response curves (CRCs) were derived directly from the primary screen, and both potency and efficacy values were used to identify compounds with robust bioactivity profiles. We screened the NIH Chemical Genomics Center (NCGC) Pharmaceutical Collection (NPC) and Mechanism Interrogation Plate (MIPE) small molecule collections of approved and investigational compounds against these cell lines; and measured metabolically active cells after 48 hours of compound treatment as a proxy for cell viability.
# Assay Submitter: Nathalia J. Martinez, National Center for Advancing Translational Sciences, National Institutes of Health, Rockville, MD, USA; email: natalia.martinez@nih.gov
# [1] Shen, M et al. Quantitative high-throughput phenotypic screening of pediatric cancer cell lines identifies multiple opportunities for drug repurposing. Oncotarget 2017 Dec 19;9(4):4758-4772. PMID 29435139.
# The cells were obtained from University of North Carolina (UNC), Pediatric Preclinical Testing Program (PPT), and Coriell Institute (CI).
# qHTS cell viability assay:
# Cells were assayed in growth media at a density of 500-1,000 cells/well. Five microliters of cells were dispensed into 1,536-well, white, solid-bottom, TC-treated plates (Greiner Bio One) using a multidrop dispenser and incubated at 37 degrees C, 5% CO2, under a humidified atmosphere for 5 hours. Twenty-three nanoliters of compounds and controls (neutral control DMSO or positive control bortezomib at final concentration of 2.3 µM) were subsequently transferred by Kalypsys pintool. For primary screens, the MIPE collection was tested at 11-point dilutions (final concentrations range from 0.78 nM to 46 µM) and the NPC collection at 8-point dilutions (final concentrations range from 0.59nM to 46 µM). Compounds tested in follow-up screens were assayed at 11-point dilutions. Cells were incubated for 48 hours, followed by addition of 3 uL of CellTiter-Glo (Promega). After a 15 min incubation at room temperature, samples were analyzed for luminescence intensity using a ViewLux High-throughput CCD imager equipped with clear filters.
# Potency is the fitted concentration of half-maximal effect.
row,SMILES,Potency
1,Cc1cccc(C)c1NC(=O)CN1CCCC1=O,inactive
2,Oc1ccccc1-c1ccccc1,inactive
3,Cc1ccc(S(=O)(=O)N[C@@H](CCCCN)C(=O)CCl)cc1,21.1 µM (active)
4,O=C1NCN(c2ccccc2)C12CCN(CC1COc3ccccc3O1)CC2 (stereo not given),inactive
5,Cn1c(CCCC(=O)O)nc2cc(N(CCCl)CCCl)ccc21,26.4 µM (active)
6,CN(C)CCc1ccc(O)cc1,inactive
7,CNCC(O)c1ccc(O)cc1 (stereo not given),inactive
8,C[C@]12CCC(=O)C(O)=C1CC[C@@H]1[C@@H]2CC[C@]2(C)C(=O)CC[C@@H]12,inactive
9,CC[N+](CC)(CC)CC,inactive
10,Fc1ccc(C(OCCN2CCN(CCCc3ccccc3)CC2)c2ccc(F)cc2)cc1,9.35 µM (active) and 10.6 µM (active)
11,O=P1(NCCCl)OCCCN1CCCl (stereo not given),inactive
12,CCN(CC)CCN1C(=O)CN=C(c2ccccc2F)c2cc(Cl)ccc21,inactive
13,O=C(NC(O)C(Cl)(Cl)Cl)NC(O)C(Cl)(Cl)Cl (stereo not given),inactive
14,FC(F)(F)c1cccc(C2=CCN(CCc3ccc4ccccc4c3)CC2)c1,inactive
15,N[C@@H](Cc1ccc(Oc2cc(I)c(O)c(I)c2)c(I)c1)C(=O)O,inactive
16,CCN(C(C)=O)c1cccc(-c2ccnc3c(C#N)cnn23)c1,inactive
17,CC(C)CC(N(C)C)C1(c2ccc(Cl)cc2)CCC1 (stereo not given),inactive
18,NCC1(CC(=O)O)CCCCC1,inactive
19,Cc1sc2c(c1C)C(c1ccc(Cl)cc1)=N[C@@H](CC(=O)OC(C)(C)C)c1nnc(C)n1-2,0.118 µM (active)
20,c1ccc2c(c1)OCC(C1=NCCN1)O2 (stereo not given),18.8 µM (active)

row,SMILES,Potency
1,CCC1(C2=NCCN2)Cc2ccccc2O1 (stereo not given),inactive
2,c1ccc2c(c1)Nc1ccccc1S2,inactive
3,CCCN1CCC[C@@H]2Cc3nc(N)ncc3C[C@H]21,inactive
4,C#CCOC(C(=O)OCCN(C)C)(c1ccccc1)c1ccccc1,inactive
5,CCN(CC)CCOC(=O)C(O)(c1ccccc1)c1ccccc1,inactive
6,C[C@]12CC[C@H]3[C@@H](CCC4=CC(=O)CC[C@@H]43)[C@@H]1CC[C@@H]2OC(=O)CCc1ccccc1,inactive
7,CCOC(=O)C1(c2ccccc2)CCN(CCC(C#N)(c2ccccc2)c2ccccc2)CC1,4.73 µM (active)
8,CC[C@@H](CO)NC(=O)[C@@H]1C=C2c3cccc4c3c(cn4C)C[C@H]2N(C)C1,inactive
9,COc1ccc(C(=O)c2c(C)n(CCN3CCOCC3)c3ccccc23)cc1,inactive
10,CC1NCCOC1c1ccccc1 (stereo not given),inactive
11,C=CCN1CC[C@]23c4c5ccc(O)c4O[C@H]2C(=O)CC[C@@]3(O)[C@H]1C5,inactive
12,NN=C(N)N,inactive
13,COC1(CS(=O)c2ccccc2)CCN(CCc2c[nH]c3ccc(F)cc23)CC1 (stereo not given),inactive
14,CN(C)CCN(C)CCc1ccc(Cl)c(Cl)c1,14.8 µM (active)
15,N[C@@H](Cc1ccc(N(CCCl)CCCl)cc1)C(=O)O,2.99 µM (active) and 2.35 µM (active)
16,Nc1ccncc1,inactive
17,N[C@@H]1C[C@H]1c1ccccc1,inactive
18,CN1C(=S)CN=C(c2ccccc2)c2cc(Cl)ccc21,inactive
19,COC[C@H]1OC(=O)c2coc3c2[C@@]1(C)C1=C(C3=O)C2CCC(=O)[C@@]2(C)C[C@H]1OC(C)=O (stereo not given in full),1.05 µM (active)
20,CCCN1CCC[C@@H]2Cc3[nH]ncc3C[C@H]21,inactive
